Bioassay records from PubChem BioAssay.
IL-1B inflam inh = qHTS for Inhibitors of Inflammasome Signaling: IL-1-beta AlphaLISA Primary Screen. AID 743279, 2014. THP-1 LPS/ATP IL-1B secretion, AlphaLISA, 16 h; active compounds read low. activity change, % at 57.5 µM. actives 4.7% (n = 360,000); in the data active = activity change below about -50%; inconclusive = mostly about -30% to -49%
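THP-1 cells pretreated 1 hr with compounds (up to 57.5 uM final), then stimulated with LPS (250 ng/mL final) plus ATP (1.25 mM final); secreted IL-1B measured by AlphaLISA after 16 hr, decreased signal indicating inhibition.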
CtBP-E1A inh = qHTS Assay for Inhibitors of the CtBP/E1A Interaction; CtBP / adenovirus E1A interaction (AlphaScreen); actives 0.49% (n = 340,000); activity change, % (test concentration not listed); AID 651724, 2012; AlphaScreen GST-E1A/His-CtBP binding, 1536-well; active compounds read low; in the data active = activity change below about -65%; inconclusive = mostly about -30% to -63%
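In 5 uL wells, 23 nL compound meets equimolar GST-E1A and His-CtBP (5X stock 125 nM each) for 2 h, 37 °C. Beads (5X, 50 ug/mL) then 1 h, 37 °C, dark.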
Six1-Eya2 blk = qHTS Assay for Inhibitors of the Six1/Eya2 Interaction | Homeobox protein SIX1 (Homo sapiens) + Protein phosphatase EYA2 (Homo sapiens), … | AlphaScreen GST-Six1/His-Eya2 binding, biochemical; active compounds read low | activity change, % (no concentration beside the values) | actives 0.56% (n = 360,000); in the data active = activity change below about -65%; inconclusive = mostly about -30% to -63%
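AlphaScreen with GST-Six1 and His-Eya2 (5X mix: 250 nM and 500 nM), glutathione donor and nickel acceptor beads; buffer 50 mM Tris pH 8.0, 300 mM NaCl, 1 mM TCEP; 1 h at 37 C in the dark.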
TDP1 cell CPT = qHTS for Inhibitors of human tyrosyl-DNA phosphodiesterase 1 (TDP1): qHTS in cells in presence of CPT. chicken DT40 Tdp1-/-;hTDP1 cells + 20 nM CPT, ATP luminescence, 48 h. Potency, µM (highest dose often 46.2 µM), for inactives: at the highest dose activity change, negative = growth inhibition, hits mostly inhibitors. actives 12% (n = 420,000); note: potency is the fitted concentration of half-maximal effect; nearly all actives have a fitted effect of over 55% in size
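Chicken DT40 Tdp1-/- cells stably complemented with human TDP1 were seeded at 400 cells/well in medium containing 20 nM camptothecin, exposed to pin-transferred compounds, and grown at 37 °C for at least 48 hr. Viability was read as ATP luminescence.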
DT40 TDP1 no CPT = qHTS for Inhibitors of human tyrosyl-DNA phosphodiesterase 1 (TDP1): qHTS in cells in absence of CPT; DT40 Tdp1-/- hTDP1 cells, no CPT, ATP luminescence, 48 h; actives 15% (n = 420,000); AID 686978, 2013; Potency, µM (titrated, usually from 46.2 µM), without a hit: top-dose activity change, negative = growth inhibition, usual class: inhibitors; note: potency is the fitted concentration of half-maximal effect; nearly all actives have a fitted effect of over 55% in size
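A cellular qHTS used chicken DT40 cells lacking endogenous Tdp1 but carrying stably transfected human TDP1. Compounds were applied without camptothecin, and cell growth kinetics were judged by ATP-dependent luminescence after ≥48 hr.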
TDP1 inh = qHTS Assay for Inhibitors of Tyrosyl-DNA Phosphodiesterase (TDP1) | recombinant TDP1, AlphaScreen DNA substrate cleavage | Potency, µM (doses to about 130 µM), without a hit: top-dose activity change, negative = inhibition, usual class: inhibitors | actives 0.28% (n = 350,000) | AID 485290, 2010; note: potency is the fitted concentration of half-maximal effect; nearly all actives have a fitted effect of over 40% in size
Target sequence (Q9NUW8 whole entry, looked up): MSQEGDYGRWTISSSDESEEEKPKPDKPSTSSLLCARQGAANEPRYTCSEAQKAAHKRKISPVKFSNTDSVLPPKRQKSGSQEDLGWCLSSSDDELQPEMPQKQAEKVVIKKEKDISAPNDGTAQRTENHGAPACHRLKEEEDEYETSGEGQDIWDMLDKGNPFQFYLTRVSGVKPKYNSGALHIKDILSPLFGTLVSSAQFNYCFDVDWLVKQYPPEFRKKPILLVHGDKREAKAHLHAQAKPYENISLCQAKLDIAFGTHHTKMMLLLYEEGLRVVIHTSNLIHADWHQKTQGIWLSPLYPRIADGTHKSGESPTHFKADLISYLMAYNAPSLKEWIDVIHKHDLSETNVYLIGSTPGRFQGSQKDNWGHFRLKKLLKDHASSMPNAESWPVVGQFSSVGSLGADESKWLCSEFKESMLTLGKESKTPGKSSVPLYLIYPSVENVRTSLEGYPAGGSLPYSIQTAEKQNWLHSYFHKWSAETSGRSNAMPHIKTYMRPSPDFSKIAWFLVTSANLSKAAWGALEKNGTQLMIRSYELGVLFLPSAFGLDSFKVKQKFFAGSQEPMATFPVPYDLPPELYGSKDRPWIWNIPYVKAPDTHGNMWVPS
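Enzyme-compound mixtures sat 15 min at room temperature, followed by a 5 min reaction with 15 nM final substrate and 10 min with AlphaScreen beads. Recombinant human Tdp1 was used at 1 nM final.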
Starred values were filed as active, the others as inactive; ? = inconclusive; . = not tested or not shown; [ ] = dose if it differs, or a comment. Most compounds without a hit are left out; they make up all but 18% or so of the library. Unless noted, calls come from the whole dose curve; as a rule, active = well fitted curve in the direction sought with a large enough effect; inconclusive = small, poorly fitted or top-dose-only effect, or another doubt; inactive = no such curve, though single readings can be large; an effect the other way counts as inactive or inconclusive. % is set by controls: 0 for no effect and ±100 for the full control effect.

SMILES | IL-1B inflam inh | CtBP-E1A inh | Six1-Eya2 blk | TDP1 cell CPT | DT40 TDP1 no CPT | TDP1 inh
N#C/C(=C\c1sc(N2CCOCC2)nc1-c1ccccc1)C(=O)Nc1cccc2ccccc12 | . | . | . | . | . | -5%
C=C(/C=C/c1ccc(N(C)C)cc1)c1nc2ccccc2s1 | . | . | . | 0.089µM* | 0.11µM* | .
COc1ccc(CS(=O)(=O)CC(C)(O)c2ccc(Cl)cc2)cc1 (centres undefined) | -14 | -15 | 0 | -27% | 1% | .
O=C(CSc1ncnc2nc[nH]c12)Nc1nnc(SCc2ccc(Cl)c(Cl)c2)s1 | 19 | ? | -13 | -28% | 18µM* | 0%
Cc1nn(CCC(=O)Nc2cccc(C#N)c2)c(C)c1S(=O)(=O)N1CCCCC1 | 45 | 2 | 3 | ? | ? | 1%
CC(C)(CNS(=O)(=O)c1ccc(F)cc1)CNS(=O)(=O)c1ccc(F)cc1 | -29 | -4 | -1 | 2% | -20% | 3%
Cc1nn(CCC(=O)N2CCN(c3ccccc3)CC2)c(C)c1S(=O)(=O)N1CCCC1 | . | . | . | 18µM* | ? | 4%
O=C1C=C(c2cccc(Br)c2)C[C@@H](c2ccc(Cl)cc2)C1 | -1 | 12 | 7 | 16µM* | ? | 0%
Cc1ccc(-c2cc3ccccc3nc2N)cc1 | 21 | . | 1 | 16µM* | 26µM* | .
O=C(COc1ccc(Br)cc1)N1CCOCC1 | -7 | 7 | -7 | -11% | -16% | 0%
COc1ccc(C(=O)N2CCN(c3nc4c(C)c(Cl)ccc4s3)CC2)c(OC)c1 | . | . | . | 16µM* | 9.2µM* | 3%
C=CCN1CCOc2ccc(C)cc2S1(=O)=O | 18 | 3 | 0 | 1% | -3% | .
Cc1nn(-c2ccccc2)c(OC(=O)C(C)C)c1Sc1ccccc1 | . | . | . | -17% | ? | 9%
COc1cccc(CN2C(=O)C(C)N(C(=O)c3ccccc3)c3ccccc32)c1 (centres undefined) | -4 | -6 | 1 | 13µM* | 6.5µM* | .
CCN1CCN(C(=O)c2ccc(Cn3c(=O)[nH]c4cc(OC)c(OC)cc4c3=O)cc2)CC1 | 12 | -18 | -30 | -19% | -21% | 2%
O=C(c1cccc(Cl)c1)N(Cc1ccco1)Cc1ccccc1Cl | . | . | . | ? | -80% | 6%
O=C(Cc1ccccc1)N/N=C/c1ccc(OC(=O)/C=C\c2ccco2)cc1 | -24 | -65* | ? | -2% | -30% | -4%
CC1CCN(C(=O)C(NS(=O)(=O)c2cccc3nsnc23)c2ccccc2)CC1 (centres undefined) | -6 | -7 | 0 | ? | -24% | 4%
COC(=O)CN1C(=O)[C@H]2[C@@H](/C=C/c3ccccc3)N3C(=O)CN(Cc4ccccc4)C(=O)[C@@]3(C)[C@H]2C1=O | 11 | 4 | 5 | -26% | -22% | .
COc1ccc(-c2cnc3c(NC=O)cc(-c4ccccc4OC)cn23)cc1OC | 32 | -17 | -24 | 0.029µM* | 0.0073µM* | .
COc1ccc2nc(/C=N/NC(=O)CCCCCNC(=O)OC(C)(C)C)ccc2c1 | -5 | -9 | ? | 21µM* | 18µM* | 3%
Cc1ccc(Cl)cc1NC(=O)c1cnc(N2CCCCC2)c2ccccc12 | . | . | . | 18µM* | 13µM* | 1%
CCN(CC)S(=O)(=O)c1cccc(-c2nnc(SCCCC(=O)c3ccccc3)o2)c1 | 24 | 9 | 9 | ? | ? | -2%
O=C(N/N=C/c1cccc(Oc2ccccc2)c1)c1cccc(O)c1 | -5 | -17 | -6 | ? | ? | 5%[56.1 µM]
O=C(Nc1ccccc1)c1ccc(Br)c(S(=O)(=O)Nc2cccnc2)c1 | 34 | 0 | -7 | -11% | -23% | -3%
SMILES | IL-1B inflam inh | CtBP-E1A inh | Six1-Eya2 blk | TDP1 cell CPT | DT40 TDP1 no CPT | TDP1 inh
CCCN(CC1CC1)C(=O)COc1ccccc1C(=O)NCc1ccccc1 | 1 | 3 | -2 | ? | ? | 8%
COc1ccc(N2CCN(c3nc4cc(C)ccc4cc3C=O)CC2)cc1 | -64* | -11 | -11 | ? | ? | 14%
Clc1ccc(SCc2cc(N3CCOCC3)nc(-c3ccccn3)n2)cc1 | -12 | -25 | -26 | 5.8µM* | 3.3µM* | 11%
Nc1c(N=Nc2ccccc2F)c(=O)[nH]n1-c1ccccc1 | -12 | 0 | -11 | 3% | -5% | 12%
COc1ccc(NC(=O)C(C)Sc2nnc3c4c(nc(-c5ccc(OC)cc5)n23)CC(C)(C)OC4)cc1 (centres undefined) | -1 | -8 | -2 | 21µM* | 15µM* | 0%
CCn1c(/C=C/c2ccccc2F)nc2ccccc2c1=O | -14 | -5 | -16 | ? | ? | -3%
Nc1ccn(C2OC(CO)C(O)C2F)c(=O)n1 (centres undefined) | 13 | 9 | 7 | 1.3µM* | 2.1µM* | .
CCC(C)Nc1nc(N)c([N+](=O)[O-])c(N2CCCCCC2)n1 (centres undefined) | ? | -9 | -6 | ? | 2.6µM* | .
CC1=C(C(=O)N(C(C)C)C(C)C)CC(CC(=O)NCCc2ccccn2)C(=O)N1Cc1ccc(C(C)(C)C)cc1 (centres undefined) | -23 | -1 | -2 | 16µM* | ? | .
O=C(NC(c1ccc(F)cc1)c1cnccn1)C1CCN(CCOc2ccc(Cl)cc2Cl)CC1 (centres undefined) | . | -17 | -5 | ? | 16µM* | .
COc1ccc(CCNC(=O)c2nc(SCc3ccccc3F)ncc2Cl)cc1OC | . | . | . | 18µM* | 23µM* | 7%
Cc1onc(-c2ccccc2)c1C(=O)NNC(=S)NC(=O)/C=C/c1cccs1 | 30 | -21 | -18 | 16µM* | 23µM* | 8%
